From PubChem BioAssay (EPA / NIEHS)
Calls of active or inactive are those of the source. The calls were made as follows: active = hit-call score of the fitted dose curve at least 0.9, where 1 is the maximum; inactive = score below 0.9.

Tests used:
Conditions in all cases: mRNA level, 48 h; actives raise or lower the signal
[1] = read-out: Intercellular Adhesion Molecule 1 (ICAM1), ICAM1 (gene 3383); assay: LTEA_HepaRG_ICAM1: Life Technologies and Expression Analysis (LTEA) Assay for Intercellular Adhesion Molecule 1 (ICAM1) using HepaRG (AID 2283507)
Method in brief: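 ICAM1 transcript levels measured by qRT-PCR, normalized to three housekeeping genes (ACTB, GAPDH, POLR2A), after 48 h chemical exposure of HepaRG cells. Duplicate eight-point half-log series from 100 uM in 0.5% DMSO; gain or loss fitted against vehicle.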

[2] = read-out: Insulin-like growth factor-binding protein 1 (IGFBP1), IGFBP1 (gene 3484); assay: LTEA_HepaRG_IGFBP1: Life Technologies and Expression Analysis (LTEA) Assay for Insulin-like growth factor-binding protein 1 (IGFBP1) using HepaRG (AID 2283508)
Method in brief: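 Read-out is qRT-PCR transcript level normalized to three housekeeping genes, fitted in both directions against 0.5% DMSO. Differentiated HepaRG cells received eight half-log concentrations (top 100 uM) in duplicate for 48 h in serum-free induction medium.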

[3] = read-out: Interleukin 6 Receptor (IL6R), IL6R (gene 3570); assay: LTEA_HepaRG_IL6R: Life Technologies and Expression Analysis (LTEA) Assay for Interleukin 6 Receptor (IL6R) using HepaRG (AID 2283510);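 as to AC50: differentiated human HepaRG liver cells in serum-free induction medium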
Method in brief: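 In this HepaRG screen, test chemicals act on cells for 48 h at up to 100 uM (eight half-log points, duplicate wells). IL6R expression is quantified by qRT-PCR after normalization to ACTB, GAPDH and POLR2A, with DMSO as baseline.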

[4] = read-out: Potassium channel subfamily K member 1 (KCNK1), KCNK1 (gene 3775); assay: LTEA_HepaRG_KCNK1: Life Technologies and Expression Analysis (LTEA) Assay for Potassium channel subfamily K member 1 (KCNK1) using HepaRG (AID 2283511)
Method in brief: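 Human HepaRG cultures receive test chemicals for 48 h in 0.5% DMSO, top concentration 100 uM with half-log dilutions. Induction or suppression of KCNK1 mRNA relative to DMSO is derived by bidirectional fitting of qRT-PCR data.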

[5] = read-out: Keratin 19 (KRT19), KRT19 (gene 3880); assay: LTEA_HepaRG_KRT19: Life Technologies and Expression Analysis (LTEA) Assay for Keratin 19 (KRT19) using HepaRG (AID 2283512)
Method in brief: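 KRT19 transcript measured by TaqMan qRT-PCR, referenced to three housekeeping genes, after HepaRG cells received test chemicals for 48 h. Eight half-log concentrations, top 100 uM, 0.5% DMSO vehicle; increases and decreases both fitted.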

[6] = read-out: JUN Transcription Factor, JUN (gene 3725); assay: LTEA_HepaRG_JUN: Life Technologies and Expression Analysis (LTEA) Assay for JUN Transcription Factor using HepaRG (AID 2283513)
Method in brief: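 Gene-expression endpoint: JUN mRNA (qRT-PCR, normalized to three reference genes) in HepaRG cultures treated 48 h with chemicals, duplicate wells, 100 uM maximum with half-log dilutions; bidirectional fitting relative to 0.5% DMSO.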

[7] = read-out: Lipase C (LIPC), LIPC (gene 3990); assay: LTEA_HepaRG_LIPC: Life Technologies and Expression Analysis (LTEA) Assay for Lipase C (LIPC) using HepaRG (AID 2283514)
Method in brief: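 In this multiplexed gene-expression screen, human HepaRG cultures received test chemicals for 48 h across eight concentrations with 100 uM highest, in duplicate. Values reflect LIPC mRNA induction or suppression versus DMSO vehicle, from normalized qRT-PCR.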

[8] = read-out: Lipoprotein lipase (LPL), LPL (gene 4023); assay: LTEA_HepaRG_LPL: Life Technologies and Expression Analysis (LTEA) Assay for Lipoprotein lipase (LPL) using HepaRG (AID 2283515)
Method in brief: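 Concentration-response testing used half-log steps from 100 uM in 0.5% DMSO on human HepaRG cells, 48 h, duplicate wells. Phenobarbital 1 mM served as induction control; LPL mRNA was normalized to ACTB, GAPDH, POLR2A.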

[9] = read-out: MicroRNA 122 (MIR122), gene 406906; assay: LTEA_HepaRG_MIR122: Life Technologies and Expression Analysis (LTEA) Assay for MicroRNA 122 (MIR122) using HepaRG (AID 2283516); also: the transcript read is the microRNA miR-122
Method in brief: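 Changes in transcript abundance, up or down relative to 0.5% DMSO vehicle, were scored after 48 h chemical treatment of HepaRG cells (maximum 100 uM). Quantification used TaqMan qRT-PCR normalized to housekeeping genes.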

[10] = read-out: Interleukin 6 (IL6), IL6 (gene 3569); assay: LTEA_HepaRG_IL6: Life Technologies and Expression Analysis (LTEA) Assay for Interleukin 6 (IL6) using HepaRG (AID 2283509)
Method in brief: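 Changes in IL6 mRNA, up or down relative to 0.5% DMSO controls, were derived from concentration-response curves in human HepaRG cells treated for 48 h at up to 100 uM, with ACTB, GAPDH and POLR2A as normalizers.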

Measured: AC50

CO/C=C(/C(=O)OC)c1ccccc1COc1cccc(C(F)(F)F)n1
inactive: [3]
active: [1] 8.33 µM | [2] 8.19 µM | [4] 27.8 µM | [5] 12.4 µM | [6] 50 µM | [7] 22.6 µM | [8] 9.42 µM | [9] 6.86 µM

CCSC(=O)N(CC)C1CCCCC1
inactive: [1] | [2] | [10] | [3] | [4] | [5] | [6] | [7] | [8] | [9]

c1ccc(-c2ccccc2)cc1
inactive: [1] | [2] | [3] | [4] | [5] | [6] | [7] | [8] | [9]

Cc1cccc(C)c1N
inactive: [1] | [2] | [10] | [3] | [4] | [5] | [6] | [7] | [8] | [9]

COS(=O)(=O)OC
inactive: [1] | [2] | [10] | [3] | [4] | [5] | [6] | [7] | [8] | [9]

Cc1ccc(O)c(C)c1
inactive: [1] | [2] | [3] | [4] | [5] | [6] | [7] | [8] | [9]

Clc1ccc(Cl)cc1
inactive: [1] | [2] | [10] | [3] | [4] | [5] | [6] | [7] | [8] | [9]

Clc1ccc(C(c2ccccc2Cl)C(Cl)(Cl)Cl)cc1 (configuration not stated)
inactive: [1] | [2] | [10] | [3] | [4] | [6] | [9]
active: [5] 20.4 µM | [7] 84.4 µM | [8] 89.7 µM

N#Cc1ccc(N(CC(N)=O)CC(F)(F)F)cc1C(F)(F)F
inactive: [1] | [2] | [10] | [3] | [4] | [5] | [6] | [7] | [8] | [9]

O=C(NC(=O)c1cc(F)c(F)cc1Cl)Nc1cc(F)ccc1N1CCC(C(=O)O)CC1
inactive: [1] | [2] | [3] | [4] | [5] | [6] | [7] | [8] | [9]

CCC(C)(CC)c1cc(NC(=O)c2c(OC)cccc2OC)on1
active: [2] 50 µM
inactive: [1] | [10] | [3] | [4] | [6] | [7] | [8] | [9]

CCCCCCCCCc1ccc(O)cc1
inactive: [1] | [2] | [10] | [3] | [4] | [5] | [6] | [7] | [8] | [9]

Nc1ccc(-c2ccc(N)cc2)cc1
inactive: [1] | [2] | [10] | [3] | [4] | [5] | [6] | [7] | [8] | [9]

Cc1ccccc1[N+](=O)[O-]
inactive: [1] | [2] | [10] | [3] | [4] | [5] | [6] | [7] | [8] | [9]

CC(c1ccc(O)cc1)(c1ccc(O)cc1)c1ccc(O)cc1
active: [1] 33.4 µM | [2] 18.8 µM | [3] 72.7 µM | [5] 50 µM | [6] 82.9 µM | [8] 68.6 µM | [9] 77.9 µM
inactive: [4] | [7]

C1CC2OC2CC1C1CO1 (configuration not stated)
inactive: [1] | [2] | [10] | [3] | [4] | [5] | [6] | [7] | [8] | [9]

Cc1ccccc1CO[C@@H]1C[C@@]2(C(C)C)CC[C@]1(C)O2
inactive: [1] | [2] | [3] | [4] | [5] | [6] | [7] | [8] | [9]

C[C@]12CCC(=O)C=C1CC[C@@H]1[C@@H]2CC[C@]2(C)C(=O)CC[C@@H]12
active: [10] 9.92 µM
inactive: [1] | [2] | [3] | [4] | [5] | [6] | [8] | [9]

C=CC(N)=O
inactive: [1] | [2] | [10] | [3] | [4] | [5] | [6] | [7] | [8] | [9]

O=S(=O)(O)C(F)(F)C(F)(F)C(F)(F)C(F)(F)C(F)(F)C(F)(F)F
inactive: [1] | [2] | [10] | [3] | [4] | [5] | [6] | [7] | [8] | [9]
